Screens deposited in PubChem by ICCB-Longwood Screening Facility, Harvard Medical School.
Compounds with a hit are over-represented: about 1.4% of the library has one in this group of screens.
Mtb MbtI inh: MbtI salicylate synthase inhibition | inhibition, % (test concentration not listed) | purified MbtI enzyme, fluorescence intensity read-out | 0.89% of 100,000 active; in the data active = inhibition mostly above about 56%, no sharp cut-off; inactive = mostly below about 77%
PV pol inh: inhibitors of poliovirus RNA polymerase binding and polymerization | P03300 | poliovirus polymerase elongation, fluorescence polarization; active compounds read low | % elongation, % (compound at 16.7 µg/mL) | 0.66% of 150,000 active | AID 588519; in the data active = % elongation below about 90%
Mtb MenB inh: inhibitors of Mycobacterium tuberculosis MenB enzyme; P9WNP5; AID 540299; MenB enzyme assay, absorbance read-out; 0.43% of 100,000 active; inhibition, % (no concentration beside the values); in the data active = inhibition above about 21%, passing the limit was not always enough
Target sequence (P9WNP5 whole entry, looked up): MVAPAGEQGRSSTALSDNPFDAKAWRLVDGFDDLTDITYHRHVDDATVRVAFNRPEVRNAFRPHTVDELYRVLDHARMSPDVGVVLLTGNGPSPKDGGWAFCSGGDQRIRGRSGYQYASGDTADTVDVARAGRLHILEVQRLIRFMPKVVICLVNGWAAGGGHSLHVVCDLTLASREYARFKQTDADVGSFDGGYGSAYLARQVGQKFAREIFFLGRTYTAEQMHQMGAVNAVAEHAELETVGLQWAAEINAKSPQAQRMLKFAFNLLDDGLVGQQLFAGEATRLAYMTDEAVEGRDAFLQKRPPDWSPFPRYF
* = called active by the depositor; i = inactive; nt = not tested or not shown.

SMILES	Mtb MbtI inh	PV pol inh	Mtb MenB inh
CC1CCCN(S(=O)(=O)c2ccc(S(=O)(=O)N3CCN(C=O)CC3)cc2)C1 (centres undefined)	6.9	104.0	-6.5
CCOC(=O)c1c(-c2ccc(C)o2)csc1NC(=S)NC(=O)N(C)C	85.0*	99.0	-64.6
Cc1cc(=S)nc(C(C)C)[nH]1	90.7*	100.0	-52.7
CCOC(=O)c1cc(-c2ccc(F)cc2)n(CC(=O)NCc2cccs2)c1C	-7.3	102.0	-21.3
CCOC(=O)CN1CSC2=C(C#N)C(c3ccc(OC)cc3)CC(=O)N2C1 (centres undefined)	79.9	102.0	5.9
C=CCNC(=S)Nc1sc2c(c1C(=O)OCC)CCCCC2	-2.6	100.0	-71.1
CC1S/C(=C(/C#N)C(=O)NCc2ccco2)N(Cc2ccco2)C1=O (centres undefined)	12.7	104.0	-21.0
CC(C)(C)OC(=O)/C=C/c1c(Cl)nc2sccn12	-0.1	100.0	nt
O=c1c(Cl)c(NCc2ccco2)cnn1Cc1ccccc1	-6.1	100.0	4.2
CCCC1=Nc2cc(C(=O)NC)ccc2Sc2ccccc21	-1.0	106.0	-6.0
Cc1ccc(S(=O)(=O)N(CCO)Cc2cc3cc(C)c(C)cc3[nH]c2=O)cc1	31.9	102.0	17.4
Cc1nnc(COC(=O)CC23CC4CC(CC(C4)C2)C3)o1	-6.8	105.0	-8.3
COc1ccc(NC(=O)c2cc3ccc(O)cc3o/c2=N\O)cc1	8.3	101.0	32.1*
N#CSc1ccc(NCCO)cc1C(F)(F)F	57.8*	103.0	-30.8
CC1=NN(c2ccccc2)C(=O)C1C(=O)O (centres undefined)	-2.8	102.0	-23.2
Cc1ccc(CC(C#N)Sc2nnc(C)n2Cc2ccccc2)cc1 (centres undefined)	-1.6	107.0	-6.3
COc1ccc(CCNC2=CC(=O)OC23CCCCC3)cc1OC	nt	72.0*	3.1
O=C(O)c1ccc2c(c1)ncn2C1CCCCC1	-5.7	104.0	1.5
O=C(NCCn1cccc1)c1cccc2ccccc12	52.8*	102.0	6.3
CC(C)CNC(=O)c1ccccc1S(=O)(=O)N1CCCCC1	93.6*	115.0	-23.0
Cc1ccc(S(=O)(=O)N=C2C=CC(=O)C=C2)cc1	95.9*	103.0	9.4
O=c1cc(-c2ccccc2)[nH]n1-c1nc2ccccc2[nH]1	-3.6	nt	nt
Cc1cccc(Nc2nc3nonc3nc2Cl)c1	nt	48.0*	-14.5
CCn1c(=O)n(CC)c2cc(S(=O)(=O)N3CCOCC3)ccc21	nt	104.0	10.4
NNc1c(Cl)c(Cl)nc(C(=O)O)c1Cl	-9.0	104.0	-23.4
SMILES	Mtb MbtI inh	PV pol inh	Mtb MenB inh
O=c1cc(CSc2ccc(Cl)cc2)[nH]c(=S)[nH]1	58.5*	99.0	-79.5
CC(=O)Nc1ccc(C(=O)CSc2nnnn2C(C)C)cc1	9.6	102.0	-27.9
Cc1cc(C)cc(OCCSc2nc3ccccc3n2CCC#N)c1	13.4	104.0	-21.5
CC(C)n1c(=S)[nH]c2scc(-c3cccs3)c2c1=O	12.9	105.0	-54.3
Cc1ccc(C)c(Cn2nnc3c2nc(C)n2c(=O)[nH]nc32)c1	-26.2	100.0	-3.2
CCN(CC)C(=O)c1sc(NC(=S)Nn2cnnc2)c(C(=O)OC)c1C	54.8*	98.0	5.3
CC(C)(C)NC(=O)CSc1nnc(C(F)(F)F)n1N	0.6	98.0	-14.3
O=c1cc(O)c2sc3nc4c(c(C(F)(F)F)c3c2[nH]1)CCC4	-9.8	105.0	-133.1
Cc1ccc(Nc2c(-c3ccc(O)cc3)nc3cccc(C)n23)cc1	nt	104.0	nt
CSc1nc(-c2ccco2)nn1C(=O)c1ccccc1	19.5	103.0	-2.6
CCOc1ccc(C(=S)N(C)C)cc1	78.5*	100.0	-15.9
O=C(COc1c(F)c(F)cc(F)c1F)c1ccc2c(c1)OCCO2	-1.2	103.0	-33.5
O=C(N/N=C/c1ccc(OC(=O)c2ccco2)cc1)c1ccccn1	-15.1	102.0	-6.9
COc1ccc(C(=S)N2CCCCC2)cc1OC	82.2*	98.0	-37.0
CN1CCC(NC(=O)c2cc(Br)ccc2Cl)CC1	-2.6	101.0	4.7
COC(=O)c1c(NC(=O)CCCOc2ccc(C)cc2)sc2c1CCCC2	nt	95.0	nt
CCCN(CCC)C(=O)Nc1cn(CC(C)C)c(=O)c2ccccc12	120.1	97.0	-23.9
CC(C)Sc1n[nH]c(=S)s1	97.8*	88.0*	-104.2
Oc1ccc(C(=S)N2CCOCC2)cc1	52.0	101.0	-6.7
CCN(CC)C(=O)CSc1nnc(-c2ccco2)n1CC1CCCO1 (centres undefined)	5.8	99.0	-21.1
O=C(COc1cccc(-n2cnnn2)c1)N1CCOCC1	-3.4	104.0	-1.2
O=C(c1ccccc1)c1ccccc1NC(=O)c1ccccc1C(=O)O	nt	112.0	nt
